# Most compounds without a hit are left out; they make up all but 3.7% or so of the library.
# FadD28 binding = inhibitors of Mycobacterium tuberculosis FadD28 bisubstrate binding; FadD28 bisubstrate probe binding, fluorescence polarization; inhibition, % at 12.5 µM; hit rate 0.22% among 360,000; AID 588549; in the data active = inhibition above about 8.5%, passing the limit was not always enough
# Mtb betalactam = beta-lactam sensitization of Mtb H37Rv. AID 434955. M. tuberculosis H37Rv growth with meropenem, percent inhibition. inhibition, % at 25 µM. hit rate 0.27% among 330,000; call rule not given here;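 note: growth measured after seven days incubation then overnight dye step; 0% = bacteria only wells and 100% = bacteria with antibiotic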
# FBA Mtb inh = inhibits M. tuberculosis FBA enzyme; purified M. tuberculosis FBA, fluorescence read-out; inhibition, % at 1 µM; AID 588726; hit rate 2.3% among 360,000;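 note: 0% = vehicle and 100% = reference inhibitor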
# Target sequence (P9WQA3 whole entry, looked up): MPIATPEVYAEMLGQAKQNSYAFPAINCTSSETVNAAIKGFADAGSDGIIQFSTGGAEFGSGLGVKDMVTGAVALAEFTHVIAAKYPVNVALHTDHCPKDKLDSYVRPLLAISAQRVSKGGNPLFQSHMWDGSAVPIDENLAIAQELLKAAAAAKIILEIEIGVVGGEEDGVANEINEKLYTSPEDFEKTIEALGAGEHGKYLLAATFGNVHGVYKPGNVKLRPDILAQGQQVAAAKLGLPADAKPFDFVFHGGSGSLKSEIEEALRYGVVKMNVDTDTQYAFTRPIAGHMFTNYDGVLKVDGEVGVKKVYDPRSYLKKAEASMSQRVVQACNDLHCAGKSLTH
# GDH-TPI counter-1 = GDH-TPI coupled enzyme inhibition counter-screen. GDH-TPI coupled enzyme counterscreen, NADH absorbance. inhibition, % at 4.8 µM. hit rate 1.2% among 360,000. AID 588335; in the data active = inhibition above about 30%;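 note: 0% = DMSO wells and 100% = wells lacking the enzyme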
# Mtb UGM inh = blocks M. tuberculosis UGM enzyme | P9WIQ1 | purified UGM, fluorescence polarization probe displacement | inhibition, % at 10 µM | hit rate 0.06% among 320,000 | AID 504406; in the data active = inhibition above about 10%, passing the limit was not always enough
# Rv3671c protease = Rv3671c (M. tuberculosis) protease inhibition; inhibition, % at 5.96 µM; hit rate 0.048% among 320,000; P9WHR9; AID 2606; in the data active = inhibition above about 38%;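 note: extracellular domain of Rv3671c used as enzyme; 0% = enzyme with DMSO and 100% = no enzyme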
# Mtb FBA confirm = Mtb FBA inhibition, confirmed; shares compounds with FBA Mtb inh; purified M. tuberculosis FBA, fluorescence read-out; inhibition, % at 1 µM; hit rate 78% among 5,600; AID 651616;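 note: 0% = vehicle wells and 100% = reference inhibitor wells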
# GDH-TPI counter-2 = counter-screen for M. tuberculosis FBA inhibitors: GDH-TPI coupled enzyme inhibition; shares compounds with FBA Mtb inh; GDH-TPI coupled enzyme counterscreen, fluorescence; inhibition, % at 1 µM; hit rate 81% among 5,600; in the data active = inhibition above about 10%
# Active calls of the source: *; nt = not tested or not shown; + = active, no number. Cut-off read from the data, not from the text of the source, unless noted: active = inhibition above about 27%; inactive = the rest.
SMILES,FadD28 binding,Mtb betalactam,FBA Mtb inh,GDH-TPI counter-1,Mtb UGM inh,Rv3671c protease,Mtb FBA confirm,GDH-TPI counter-2
C=CCC[C@H](Cc1ccc(F)cc1)C(=O)OC[C@@H](NC(=O)[C@@H](CC=C)CC(=O)N(CCO)Cc1ccccc1)C(C)(C)C,-3,-3,1,16,1,-5,nt,nt
O=C(NN1C(=O)C2C3C=CC(C3)C2C1=O)c1ccccc1 (stereo unspecified),-4,7,77*,4,-4,-2,1,-3
CCOc1c2ccc(C(=O)NCc3ccc4c(c3)OCO4)cc2nn1CCOC,-4,0,49*,-6,-1,6,2,-5
COCCn1c(C)cc(/C=C2/SC(=O)N(C(C)C(=O)OC)C2=O)c1C (stereo unspecified),-1,6,0,6,5,-1,nt,nt
Cc1nc2cccc(C(=O)Oc3ccc([N+](=O)[O-])cc3)c2o1,-1,-3,43*,4,0,-8,159*,146*
Cc1cc2nccc(-c3ccc(F)cc3)n2n1,0,-2,3,-3,0,6,nt,nt
Cc1cccc(C(=O)N(C)c2nnc(-c3ccncc3)s2)c1,1,7,0,6,2,-1,nt,nt
O=C(O)CCN1C(=O)c2ccc(NC(=O)Cc3ccc(Cl)cc3)cc2C1=O,-3,-1,31*,6,3,-2,167*,154*
O=S1(=O)CC(N2CCN(CC3CC3)CC2)CN1CCc1ccccc1 (stereo unspecified),-3,nt,3,nt,nt,nt,nt,nt
CCOC(=O)Cn1c(C(F)(F)F)nc2nc(Cl)c(Cl)nc21,-4,nt,55*,11,nt,nt,102*,62*
OC[C@@H]1CN(Cc2ccc(-c3ccccc3)cc2)C[C@H](n2cnc3c(NCc4ccc(F)cc4)ncnc32)O1,-2,nt,-4,2,nt,nt,nt,nt
C/C(=N\NC(=O)c1cc(-c2ccccc2C)nc2ccccc12)c1cccnc1,-1,9,-2,-1,1,nt,nt,nt
COc1ccccc1N(C)S(=O)(=O)c1ccc(C(=O)Nc2nccs2)cc1,-2,3,-2,12,2,-10,nt,nt
Nc1c(C(=O)NCC2CCCO2)c2nc3ccccc3nc2n1-c1ccccc1 (stereo unspecified),-1,15,108*,8,0,6,87*,73*
CCN1CCN(c2cc(=O)n3ccccc3n2)CC1,0,3,7,13,6,2,nt,nt
CN(C)c1cccc(C(=O)OCc2cc(=O)oc3cc(O)ccc23)c1,4,-3,55*,12,3,-6,+,+
CCOC(=O)c1[nH]c2ccc(OC)cc2c1NC(=S)N1CCN(c2ccccc2)CC1,-1,1,24,6,1,2,nt,nt
COc1cc2c(C#N)c(N3CCN(C)CC3)nc(N)c2c(N)n1,2,1,81*,14,-1,-16,+,+
COc1ccc(-c2c3c(=O)n(C)c(=O)n(C)c3cn2-c2ccc(O)cc2)cc1,2,-1,45*,5,0,-2,+,189*
COc1ccc(CN2C(=O)C(CC(=O)NCc3cccs3)CC(C(=O)N(C(C)C)C(C)C)=C2C)cc1 (stereo unspecified),-1,nt,0,-1,nt,nt,nt,nt
COc1ccc(C(=O)c2ccc(Cl)cc2)c(OC)c1OC,-3,nt,2,10,nt,nt,nt,nt
CC(/C=N/NC(=O)c1cccc(F)c1)=C\c1ccccc1,nt,-1,-2,28,-3,-8,nt,nt
Cn1c2ccccc2c(=O)c2ccc(C#Cc3ccccn3)cc21,nt,12,nt,nt,-1,-21,nt,nt
Cc1cc(OCC(=O)N(C)c2ccccc2)cc2c1C(=O)CC(C)(C)O2,-3,0,8,1,-1,10,nt,nt
CCCn1nc2cc(C(=O)NCc3ccc(OC(F)(F)F)cc3)ccc2c1OCC,-1,-2,37*,1,0,1,102*,81*
SMILES,FadD28 binding,Mtb betalactam,FBA Mtb inh,GDH-TPI counter-1,Mtb UGM inh,Rv3671c protease,Mtb FBA confirm,GDH-TPI counter-2
CN1C(=S)SC(N(O)C(=O)Nc2cccc3ccccc23)C1(C)C (stereo unspecified),-3,-2,44*,-5,3,0,35*,25*
CCOC(=O)N1CCN(C(=O)COC(=O)c2ccccc2NCCO)CC1,-1,-7,107*,9,0,3,77*,78*
Cc1cccc(C=Nc2ccccc2C(N)=O)c1,0,-4,36*,2,1,3,140*,101*
CC(=O)OC[C@H]1O[C@@H](Sc2cccc3cccnc23)[C@H](OC(C)=O)[C@@H](OC(C)=O)[C@H]1OC(C)=O,-2,-10,35*,-1,2,3,67*,83*
COc1ccc(-c2cc3ccc(OCC(C)=O)cc3oc2=O)cc1OC,-3,5,1,17,1,-8,nt,nt
Cc1csc2nc(=O)c3ccccc3n12,-1,nt,49*,5,nt,nt,+,175*
NC(=O)c1nc(-c2ccccc2)c(-c2ccccc2)[nH]c1=O,0,-6,67*,13,2,-1,37*,22*
COc1cc(C(=O)NNC(=O)c2cccc(Cl)c2)ccc1OCC(=O)N1CCOCC1,-2,10,0,15,-4,-1,nt,nt
CCO[C@H]1c2c(ccc3ccc(=O)oc23)OC(C)(C)[C@H]1O,-3,3,35*,9,-2,2,+,+
CCNC(=S)N1CCc2cc(OC)c(OC)cc2C1COc1ccccc1OC (stereo unspecified),-4,-6,38*,-5,0,0,+,+
COc1ccc2oc(C(=O)OCC(=O)N(CCC#N)c3ccccc3)c(C)c2c1,-3,-2,39*,-1,0,-2,1,-5
COc1cc2oc3ccc(C#Cc4ccccn4)cc3c(=O)c2cc1OC,-1,0,67*,5,1,-10,-3,-5
Nc1cc(Cl)ccc1C(=O)OCC(=O)NC(=O)NCc1ccccc1,0,-1,30*,4,1,-2,63*,49*
Cc1ccc(/C=C2\SC(N3CCCC3)=NC2=O)cc1,nt,100,nt,nt,-3,2,nt,nt
Cc1ccc(NC(=O)CC(C)S(=O)(=O)c2ccc3c(c2)NC(=O)CO3)c(Cl)c1 (stereo unspecified),-2,-1,71*,0,-3,-3,+,+
CCCCSc1nc(SCC(=O)NCc2ccco2)c2c3c(sc2n1)COC(C)(CC)C3 (stereo unspecified),-4,-2,0,-6,0,-7,nt,nt
O=C(NCC1CC1)C1Cc2c(-c3ccc4c(c3)OCO4)ccnc2O1 (stereo unspecified),-1,nt,54*,12,nt,nt,138*,95*
COc1ccc(CCn2c(N)c(C(=O)NCc3ccco3)c3nc4ccccc4nc32)cc1OC,-18,5,11,16,3,-35,nt,nt

# From PubChem
